Experimental findings from PubChem BioAssay are described below.

Records with an inconclusive call do not appear. Active and inactive are the calls of the source.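 The calls were made as follows, unless noted: active = percent response above a set limit, the screen-wide mean plus 3 SD (cut at about 130% in these data); inactive = the rest.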 Peptide text beside a SMILES is read from it.

A short description of assay [1]: yeast TOR pathway RPL19A-GFP modulators, primary screen, cell-based, S. cerevisiae, multiplex flow cytometry (AID 1862; in the data active = percent of DMSO control GFP below about 86%;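 also: lower values mimic rapamycin by blocking the RPL19A rise seen in DMSO cells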). The conditions noted are these: S. cerevisiae RPL19A-GFP strain, flow cytometry fluorescence, 3 h; at 10 µM; stronger effect = lower value. On the technique in general: In flow cytometry, cells or beads pass a laser one at a time.
Assay [2] is described as follows: modulators of MEP2-GFP levels in yeast, primary screen, S. cerevisiae, multiplex flow cytometry (AID 1867;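 active = GFP response, as percent of the DMSO control, above the screen-wide mean plus 3 SD, about 139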;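 also: median GFP channel fluorescence of barcode-gated MEP2-GFP cells measured by flow cytometry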). The conditions noted are these: S. cerevisiae MEP2-GFP strain, 3 h, at 10 µM, stronger effect = higher value, 100% means same as DMSO wells.
Assay [3] can be described thus: modulators of CIT2-GFP expression in yeast, primary screen, S. cerevisiae, GFP fusion, multiplex flow cytometry (AID 1870).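 Also: barcoded CIT2-GFP strain pooled with four other GFP strains with rapamycin as positive control; median GFP fluorescence per well over plate mean of DMSO wells so 100% = DMSO.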 To be noted: 3 h, at 10 µM, stronger effect = higher value.
The nature of assay [4]: modulators of LAP4-GFP expression in yeast, primary screen, S. cerevisiae, multiplex flow cytometry (AID 1873;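 active = GFP signal, as percent of the solvent control, above the screen mean plus 3 SD, about 149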). To be noted: 3 h, at 10 µM, stronger effect = higher value.
The nature of assay [5]: modulators of AGP1-GFP expression in yeast TOR pathway, primary screen, cell-based, multiplex flow cytometry, S. cerevisiae (AID 1887;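 active = GFP signal above the screen-wide mean plus 3 SD, that is over about 124.5% of the solvent control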;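 also: AGP1-GFP fusion strain of S. cerevisiae within a five-strain barcoded multiplex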). The conditions noted are these: 3 h, at 10 µM, stronger effect = higher value.
The nature of assay [6]: inhibitors of CD8+ T cell-vesicle binding, pilot screen, LFA-1/ICAM-1 modulator project, MLPCN validation set, flow cytometry (AID 2523;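 active = response below a set limit, under 55% cells CD8-positive and vesicle-bound, and CD8 cells' 90th-percentile brightness under 279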;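 as to vesicle binding response: mean PE anti-B7-1 fluorescence of CD8+ cells relative to row control; 100% = QL9-loaded vesicles with DMSO vehicle in the same plate row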). The conditions noted are these: 2C mouse CD8+ T cells, at 7 µM, stronger effect = lower value; double positive events: measured here: CD8+/vesicle+ event percentage.
Assay [7] has as its target Integrin beta-1 (Homo sapiens) + Integrin alpha-4 (Homo sapiens) (UniProt P13612+P05556). The assay is described as follows: inhibition of HUTS-21 binding to VLA-4, pilot screen, VLA-4 allosteric modulator project, U937 cells, HUTS-21 mAb, flow cytometry, validation set (AID 2674;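 active = inhibition above 50%, about 3 SD of the validation set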;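 also: antibody binding induced by the VLA-4 ligand LDV present at three times its Kd; 0% = LDV ligand with antibody and no compound and 100% = antibody without LDV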). To be noted: HUTS-21 LIBS mAb binding, at 6.7 µM, stronger effect = higher value, binding induced by LDV ligand.

Assay [8] is described as follows: superoxide lowering in aged yeast cells, pilot screen, validation compound set (AID 2706;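 active = superoxide response below 65% of plate, a cut near 3 SD across the whole screen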;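 also: yeast exposed to compound for one week at 30 degrees C before staining; 100% = mean of all compound wells on the same plate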). The conditions noted are these: S. cerevisiae aging, superoxide DHE fluorescence; at 10 µM; stronger effect = lower value.
In assay [9] the target is Beta-adrenergic receptor kinase 1 (Homo sapiens) (UniProt P25098). The assay is described as follows: GRK2 binders displacing RNA aptamer, biochemical, validation, human GRK2, bead flow cytometry (AID 488806;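 active = aptamer binding inhibition above 30%, about 3 SD of noise from non-fluorescent compounds; inactive = inhibition at or below 30%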). The conditions noted are these: bead-bound GRK2, FAM-aptamer displacement, at 10 µM, stronger effect = higher value.
The target in assay [10] is Beta-2 adrenergic receptor (Homo sapiens) (UniProt P07550). Description: beta2AR agonists driving receptor internalization, pilot screen, cell-based, FAP fluorogen, flow cytometry, validation set (AID 504459;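 active = percent response above 42, roughly 3 SD of non-fluorescent test compounds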;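 also: agonist-driven loss of surface beta2AR via internalization measured by FAP dye flow cytometry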). To be noted: Am2.2-beta2AR cells, FAP surface receptor flow cytometry; at 10 µM; stronger effect = higher value.
Assay [11] concerns the target AP-2 complex subunit beta (Homo sapiens) (UniProt P63010). The assay is described as follows: inhibitors of arrestin peptide binding to AP2, pilot screen, biochemical, validation set, GST-AP2 beads, flow cytometry (AID 504541;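 active = inhibition above 54%, about 3 SD of non-fluorescent compounds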;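 also: AP2 carries R879A mutation and is captured from E. coli lysate; bead-bound FITC arrestin peptide fluorescence measuring arrestin peptide binding to AP2; 0% = DMSO wells and 100% = excess unlabeled arrestin peptide control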). To be noted: FITC arrestin peptide, at 10 µM, stronger effect = higher value, AP2 beta2 appendage fragment, R879A mutant.
A short description of assay [12]: yeast V-ATPase proton transport modulators, S. cerevisiae, pHLuorin, HTS validation (AID 504600; in the data active = response above about 15%;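 also: plate controls were DMSO for no effect and reference compound for full effect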). The conditions noted are these: S. cerevisiae pHLuorin cytosolic pH, at 10 µM, stronger effect = higher value.
In assay [13] the test system is anti-desmoglein-3 scFv antibody binding to human DSG3. The assay is described as follows: inhibitors of anti-DSG3 scFv binding to DSG3, pilot screen, biochemical, validation compound set, bead-based, flow cytometry (AID 588368;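 active = binding below the plate cutoff, the plate median minus 3 SD, with a reading above zero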;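 also: signal is the median channel fluorescence of bead-bound GFP antibody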). To be noted: Protein G beads, DSG3-Fc, scFv-GFP binding, at 10 µM, stronger effect = lower value.
Assay [14] can be described thus: inhibitors of fungal efflux pumps CDR1, CDR2, MDR1, pilot screen, validation compound set, multiplex, phenotypic (AID 588506;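 active = efflux inhibition above 0.42, the validation set average plus 4 SD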;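 also: Nile Red retained in cells so higher fluorescence means more efflux inhibition; 0 = negative control wells and 1 = enniatin B 25 µM full block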). The conditions noted are these: S. cerevisiae pump-expressing triplex, Nile Red efflux flow cytometry; at 10 µM; stronger effect = higher value; the pumps come from Candida albicans.
Assay [15] has as its target ATP-binding cassette sub-family B member 6 (Homo sapiens) (UniProt Q9NP58). Description: ABCB6 transporter inhibitors, pilot screen, K562-ABCB6 cells, flow cytometry, validation set (AID 588550;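 active = inhibition above the screen-wide mean plus 3 SD, about 51%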;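 also: 0% = DMSO wells and 100% = benzethonium chloride 70 µM positive control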). The conditions noted are these: K562-ABCB6 porphyrin accumulation, 1 h, at 10 µM, stronger effect = higher value.
A short description of assay [16]: promoters of myeloid differentiation in arrested cells, primary screen, cell-based, GFP/MAC1 double positive, flow cytometry, validation set (AID 588685;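 active = differentiation response of at least 50%, scaled between solvent and reference control, from cells with both markers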;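 also: compound exposure lasts four days before antibody staining and flow analysis; 0% = DMSO wells and 100% = 5 µM fulvestrant positive control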). The conditions noted are these: ER-HoxA9 marrow cells, stronger effect = higher value, normalized: vehicle 0, fulvestrant 100.

ATP-binding cassette sub-family B member 6 (Homo sapiens), sequence (Q9NP58 whole entry, looked up): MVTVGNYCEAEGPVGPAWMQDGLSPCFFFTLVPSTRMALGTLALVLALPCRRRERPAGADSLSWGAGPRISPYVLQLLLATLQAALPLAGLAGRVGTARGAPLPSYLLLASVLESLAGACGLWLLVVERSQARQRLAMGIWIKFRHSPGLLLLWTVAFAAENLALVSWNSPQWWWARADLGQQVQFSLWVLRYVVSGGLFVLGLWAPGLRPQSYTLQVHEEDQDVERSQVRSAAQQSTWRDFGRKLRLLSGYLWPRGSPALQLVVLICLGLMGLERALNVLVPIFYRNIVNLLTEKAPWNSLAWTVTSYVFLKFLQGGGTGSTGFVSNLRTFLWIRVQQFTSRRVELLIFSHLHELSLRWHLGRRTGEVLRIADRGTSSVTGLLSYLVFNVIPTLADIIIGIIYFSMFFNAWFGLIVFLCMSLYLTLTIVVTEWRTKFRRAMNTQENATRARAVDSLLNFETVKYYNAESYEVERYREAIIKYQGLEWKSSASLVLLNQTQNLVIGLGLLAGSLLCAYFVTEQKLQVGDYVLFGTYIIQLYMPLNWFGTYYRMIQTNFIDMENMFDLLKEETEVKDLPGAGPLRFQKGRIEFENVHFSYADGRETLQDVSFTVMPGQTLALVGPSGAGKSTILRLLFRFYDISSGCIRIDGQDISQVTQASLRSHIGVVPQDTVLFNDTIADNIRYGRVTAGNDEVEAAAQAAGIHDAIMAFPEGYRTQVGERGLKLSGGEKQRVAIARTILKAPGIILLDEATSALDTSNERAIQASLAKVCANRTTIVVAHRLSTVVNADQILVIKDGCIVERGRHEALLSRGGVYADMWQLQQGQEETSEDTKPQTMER
Integrin beta-1 (Homo sapiens) + Integrin alpha-4 (Homo sapiens), sequence (P05556 whole entry, looked up): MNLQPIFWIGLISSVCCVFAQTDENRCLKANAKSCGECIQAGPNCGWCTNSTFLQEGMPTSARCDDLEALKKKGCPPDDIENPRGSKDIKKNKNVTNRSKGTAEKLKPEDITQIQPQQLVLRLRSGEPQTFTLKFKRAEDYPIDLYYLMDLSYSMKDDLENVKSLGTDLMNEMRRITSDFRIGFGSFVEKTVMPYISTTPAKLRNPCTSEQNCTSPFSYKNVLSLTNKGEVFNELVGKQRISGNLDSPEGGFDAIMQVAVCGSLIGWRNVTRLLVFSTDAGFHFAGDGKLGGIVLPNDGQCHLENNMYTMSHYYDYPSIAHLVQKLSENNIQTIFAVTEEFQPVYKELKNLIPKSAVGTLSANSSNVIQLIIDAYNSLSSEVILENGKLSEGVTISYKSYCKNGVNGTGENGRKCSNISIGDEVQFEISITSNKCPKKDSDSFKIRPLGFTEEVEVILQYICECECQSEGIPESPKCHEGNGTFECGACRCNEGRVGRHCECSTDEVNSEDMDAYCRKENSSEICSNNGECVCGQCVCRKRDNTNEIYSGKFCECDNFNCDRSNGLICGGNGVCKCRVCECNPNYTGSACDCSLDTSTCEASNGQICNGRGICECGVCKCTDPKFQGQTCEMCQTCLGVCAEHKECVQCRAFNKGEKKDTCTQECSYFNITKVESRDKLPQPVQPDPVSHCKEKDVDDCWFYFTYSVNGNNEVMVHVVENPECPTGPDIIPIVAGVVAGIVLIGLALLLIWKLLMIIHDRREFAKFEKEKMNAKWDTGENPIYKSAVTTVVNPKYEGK
Integrin beta-1 (Homo sapiens) + Integrin alpha-4 (Homo sapiens), sequence (P13612 whole entry, looked up): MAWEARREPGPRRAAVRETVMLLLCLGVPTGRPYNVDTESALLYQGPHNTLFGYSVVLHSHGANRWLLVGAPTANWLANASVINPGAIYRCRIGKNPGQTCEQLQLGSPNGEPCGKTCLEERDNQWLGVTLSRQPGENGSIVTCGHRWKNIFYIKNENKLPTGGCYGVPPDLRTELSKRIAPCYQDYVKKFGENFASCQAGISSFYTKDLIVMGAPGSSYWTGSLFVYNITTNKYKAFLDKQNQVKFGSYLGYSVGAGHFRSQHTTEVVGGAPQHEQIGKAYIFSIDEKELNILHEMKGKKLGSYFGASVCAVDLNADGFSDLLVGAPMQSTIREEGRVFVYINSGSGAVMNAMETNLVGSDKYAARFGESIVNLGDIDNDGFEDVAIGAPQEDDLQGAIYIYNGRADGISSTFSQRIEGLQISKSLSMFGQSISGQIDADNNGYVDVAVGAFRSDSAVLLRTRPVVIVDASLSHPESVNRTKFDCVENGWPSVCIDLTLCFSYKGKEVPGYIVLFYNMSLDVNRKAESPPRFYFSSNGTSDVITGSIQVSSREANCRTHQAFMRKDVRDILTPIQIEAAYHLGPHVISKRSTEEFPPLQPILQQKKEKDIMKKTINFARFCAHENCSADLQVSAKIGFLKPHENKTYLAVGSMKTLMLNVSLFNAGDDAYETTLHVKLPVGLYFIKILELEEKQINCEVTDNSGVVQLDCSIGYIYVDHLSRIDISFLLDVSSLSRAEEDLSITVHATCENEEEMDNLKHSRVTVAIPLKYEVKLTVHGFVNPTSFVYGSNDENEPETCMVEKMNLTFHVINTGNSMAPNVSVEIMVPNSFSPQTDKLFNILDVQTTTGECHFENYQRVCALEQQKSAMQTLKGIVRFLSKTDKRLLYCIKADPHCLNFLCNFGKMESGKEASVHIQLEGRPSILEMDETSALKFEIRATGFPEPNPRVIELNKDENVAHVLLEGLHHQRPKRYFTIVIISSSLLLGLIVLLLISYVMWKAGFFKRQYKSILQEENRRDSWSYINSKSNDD
Beta-2 adrenergic receptor (Homo sapiens), sequence (P07550 whole entry, looked up): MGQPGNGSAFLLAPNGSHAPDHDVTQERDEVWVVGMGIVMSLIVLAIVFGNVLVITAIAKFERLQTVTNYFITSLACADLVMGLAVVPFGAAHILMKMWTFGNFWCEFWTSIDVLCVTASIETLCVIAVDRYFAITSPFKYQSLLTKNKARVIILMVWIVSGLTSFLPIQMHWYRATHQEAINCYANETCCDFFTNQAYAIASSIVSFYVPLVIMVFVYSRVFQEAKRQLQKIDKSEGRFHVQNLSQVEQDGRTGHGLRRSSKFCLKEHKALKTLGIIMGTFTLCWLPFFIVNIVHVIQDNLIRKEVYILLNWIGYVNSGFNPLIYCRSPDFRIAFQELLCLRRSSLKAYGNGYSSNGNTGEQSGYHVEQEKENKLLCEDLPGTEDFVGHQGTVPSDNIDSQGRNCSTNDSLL
AP-2 complex subunit beta (Homo sapiens), sequence (P63010 whole entry, looked up, the tested form may be a part, one chain of several): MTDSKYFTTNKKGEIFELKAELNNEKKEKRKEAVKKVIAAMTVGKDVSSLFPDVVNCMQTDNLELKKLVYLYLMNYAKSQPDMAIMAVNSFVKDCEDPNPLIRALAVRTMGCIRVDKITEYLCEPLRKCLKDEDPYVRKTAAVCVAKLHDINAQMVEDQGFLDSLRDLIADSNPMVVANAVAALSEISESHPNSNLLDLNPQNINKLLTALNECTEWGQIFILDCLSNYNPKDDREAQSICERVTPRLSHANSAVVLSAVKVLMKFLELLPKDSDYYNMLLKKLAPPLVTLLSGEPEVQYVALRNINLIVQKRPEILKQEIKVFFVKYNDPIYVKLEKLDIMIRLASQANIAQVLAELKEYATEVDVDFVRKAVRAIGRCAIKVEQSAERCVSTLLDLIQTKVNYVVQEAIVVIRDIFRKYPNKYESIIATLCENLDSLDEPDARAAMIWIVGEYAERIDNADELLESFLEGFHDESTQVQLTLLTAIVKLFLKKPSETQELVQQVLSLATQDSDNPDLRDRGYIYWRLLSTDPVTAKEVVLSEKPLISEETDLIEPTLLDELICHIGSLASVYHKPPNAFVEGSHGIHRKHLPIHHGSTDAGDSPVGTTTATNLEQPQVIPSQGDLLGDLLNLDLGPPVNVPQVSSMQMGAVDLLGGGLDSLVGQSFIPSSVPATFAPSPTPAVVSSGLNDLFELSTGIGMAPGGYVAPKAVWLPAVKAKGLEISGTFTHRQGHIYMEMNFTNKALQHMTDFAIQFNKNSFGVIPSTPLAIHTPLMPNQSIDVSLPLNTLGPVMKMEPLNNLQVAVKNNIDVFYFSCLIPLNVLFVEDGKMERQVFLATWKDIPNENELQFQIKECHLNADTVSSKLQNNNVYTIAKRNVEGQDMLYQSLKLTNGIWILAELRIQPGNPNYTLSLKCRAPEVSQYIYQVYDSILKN
Beta-adrenergic receptor kinase 1 (Homo sapiens), sequence (P25098 whole entry, looked up): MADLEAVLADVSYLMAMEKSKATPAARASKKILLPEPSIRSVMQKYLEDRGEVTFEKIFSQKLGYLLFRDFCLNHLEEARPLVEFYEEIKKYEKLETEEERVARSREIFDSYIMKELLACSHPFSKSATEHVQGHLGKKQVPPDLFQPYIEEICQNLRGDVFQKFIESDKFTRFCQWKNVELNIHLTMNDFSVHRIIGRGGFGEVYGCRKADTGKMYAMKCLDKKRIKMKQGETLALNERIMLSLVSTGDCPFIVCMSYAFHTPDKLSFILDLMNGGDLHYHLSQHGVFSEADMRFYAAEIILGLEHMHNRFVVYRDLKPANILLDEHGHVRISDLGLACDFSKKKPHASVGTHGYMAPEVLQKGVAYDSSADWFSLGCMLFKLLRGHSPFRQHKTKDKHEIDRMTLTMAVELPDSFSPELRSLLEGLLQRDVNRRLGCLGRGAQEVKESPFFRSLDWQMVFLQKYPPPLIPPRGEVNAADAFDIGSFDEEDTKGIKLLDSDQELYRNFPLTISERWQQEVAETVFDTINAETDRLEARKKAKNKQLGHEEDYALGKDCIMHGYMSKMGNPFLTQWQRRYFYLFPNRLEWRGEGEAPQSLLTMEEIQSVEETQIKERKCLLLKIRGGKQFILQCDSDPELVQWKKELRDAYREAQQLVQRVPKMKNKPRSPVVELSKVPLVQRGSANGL

By inhibition is commonly meant the relative decrease from the control value, in per cent. Regarding `O=C(NCCc1ccccc1)C1CCN(C2CCN(Cc3ccco3)CC2)CC1`, the percent of DMSO control GFP in assay [1] is 98.6% (inactive). The GFP response vs DMSO is 105% (inactive) in assay [2] and 118% (inactive) in [4]. Besides, in assay [3], the percent response of DMSO control was 101% (inactive). Moreover, the GFP response, % of DMSO in assay [5] was 120% (inactive). Also, the double positive events in assay [6] was 58.9%. In addition, the vesicle binding response in [6] was 159% (inactive). The inhibition was -9.63% (inactive) in assay [7], -2.11% (inactive) in assay [11] and 6% (inactive) in [15]. For the same molecule, the superoxide response (% of plate) in assay [8] is 92.6% (inactive). Moreover, in assay [9], the aptamer binding inhibition was -13% (inactive). Moreover, the response was -41.8% (inactive) in [10] and -0.87% (inactive) in [12]. Besides, in assay [13], the binding (% of control) was 126% (inactive). Moreover, in assay [14], the efflux inhibition (fraction of control) was -0.04 (inactive). The differentiation response in assay [16] was -5.97% (inactive).

As for `CC(=O)NC(CC(C)C)C(=O)NC(Cc1ccccc1)C(N)=O` (stereo not drawn) (Ac-Leu-Phe-NH2; configuration not given here), in [1], the percent of DMSO control GFP was 101% (inactive). The GFP response vs DMSO in [2] was 107% (inactive); in assay [4], 111% (inactive). Also, the percent response of DMSO control in assay [3] was 98.6% (inactive). Also, the GFP response, % of DMSO in assay [5] is 103% (inactive). For the same molecule, in [6], the double positive events was determined as 60.5%. Besides, the vesicle binding response in [6] was 128% (inactive). Further, the inhibition is 20.4% (inactive) in assay [7], -15.5% (inactive) in assay [11] and 13% (inactive) in assay [15]. Besides, the superoxide response (% of plate) in assay [8] was 91.8% (inactive). The aptamer binding inhibition in [9] was 2% (inactive). Moreover, the response in assay [10] is 4.73% (inactive); in [12] it was -1.63% (inactive). For the same molecule, the binding (% of control) in assay [13] is 103% (inactive). The efflux inhibition (fraction of control) in [14] was -0.13 (inactive). Moreover, the differentiation response in [16] is -4.57% (inactive).

Consider `CCOC(=O)C1C(=O)OC2(CCOC(C)(C)C2)C1C(=O)OCC` (stereo not drawn), for which the percent of DMSO control GFP in assay [1] was 109% (inactive). The GFP response vs DMSO in [2] was 108% (inactive); in assay [4], 125% (inactive). In addition, the percent response of DMSO control in [3] was 102% (inactive). Also, in assay [5], the GFP response, % of DMSO was 108% (inactive). Also, the double positive events in assay [6] stood at 70.8%. In addition, the vesicle binding response in assay [6] is 8780% (inactive). For the same molecule, the figures for the inhibition in assay [7], in assay [11] and in [15] were 10.5% (inactive), -2.89% (inactive) and 6% (inactive), respectively. The superoxide response (% of plate) in assay [8] was 102% (inactive). In addition, in [9], the aptamer binding inhibition was 5% (inactive). Further, the response in assay [10] is 16.1% (inactive); in [12], -6.07% (inactive). Moreover, in [13], the binding (% of control) is 102% (inactive). Moreover, in assay [14], the efflux inhibition (fraction of control) is 0.15 (inactive). Also, in assay [16], the differentiation response was -4% (inactive).

As to `COc1ccc(CCn2c(C)nc3c(c(=O)c4ccccc4n3C)c2=O)cc1`, the percent of DMSO control GFP in assay [1] is 98.6% (inactive). Further, the results for the GFP response vs DMSO in assay [2] and in assay [4] were 102% (inactive) and 104% (inactive), respectively. For the same molecule, the percent response of DMSO control in assay [3] is 103% (inactive). For the same molecule, in assay [5], the GFP response, % of DMSO is 116% (inactive). Further, in assay [6], the double positive events stood at 61.1%. In addition, in assay [6], the vesicle binding response is 155% (inactive). Moreover, the values for the inhibition in assay [7], in [11] and in assay [15] were -8.78% (inactive), 7.96% (inactive) and 5% (inactive), respectively. Moreover, the superoxide response (% of plate) in [8] was 96.8% (inactive). The aptamer binding inhibition in assay [9] was 5% (inactive). Moreover, the figures for the response in assay [10] and in [12] were -29.5% (inactive) and 7.85% (inactive), respectively. The binding (% of control) in [13] was 101% (inactive). For the same molecule, the efflux inhibition (fraction of control) in assay [14] is 0.21 (inactive). The differentiation response in assay [16] is 16.7% (inactive).
